# Results as given in PubChem BioAssay (NCATS).
# Results filed as inconclusive are left out. Where a call stands in place of a potency, no number is given. Activity calls are given as the source filed them. Unless noted, calls come from the whole dose curve.
# What was measured:
# [1] = qHTS Assay for Identifying Gametocytocidal Compounds (AID 743244; active = well fitted curve in the direction sought with a large enough effect; note: potency is the fitted concentration of half-maximal effect); conditions: P. falciparum 3D7 stage III-V gametocytes, alamarBlue, 72 h
# Procedure, shortened: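 3D7 gametocytes, stages III–V, 20,000/well; cpd 72 h, 37 °C/5% CO2; + alamarBlue 24 h; fluor. Ex 525/Em 598.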
# [2] = Primary qHTS for inhibitors of SARS-S pseudo-typed particle cell entry (AID 1479145); conditions: SARS-S pseudotyped particle cell entry, luciferase reporter; series mostly up to 57.1 µM; note: nearly all actives have a fitted effect of over 45% in size; note: potency is the fitted concentration of half-maximal effect
# [3] = Cytotoxicity counterscreen for inhibitors of SARS-CoV-2 cell entry (AID 1645845); conditions: cell viability (SARS-CoV-2 entry assay cells); series mostly up to 57.1 µM; note: nearly all actives have a fitted effect of over 50% in size; note: potency is the fitted concentration of half-maximal effect
# Procedure, shortened: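 Counterscreen run in the same HEK293-ACE2 line as the pseudotyped-particle entry assay, without particles. Viability after 48 h at 37 C was read as ATP luminescence, scaled between cell-containing and cell-free wells.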
# [4] = Primary qHTS to identify inhibitors of SARS-CoV-2 cell entry (AID 1645846); conditions: SARS-CoV-2 pseudovirus cell entry assay, luminescence; activity change, negative = inhibition: at 57.1 µM (top of the series) unless noted; note: nearly all actives have a fitted effect of over 45% in size; note: potency is the fitted concentration of half-maximal effect
# Procedure, shortened: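 HEK293 cells stably expressing human ACE2, pre-treated 1 h with compound, then infected with MLV particles pseudotyped with Wuhan-Hu-1 spike (C-terminal 19-aa truncation). Luciferase luminescence after 48 h at 37 °C, normalised to spike PP and bald PP.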
# [5] = VSVG counterscreen qHTS to identify inhibitors of SARS-CoV-2 cell entry (AID 1645847); conditions: VSV-G pseudotyped particle entry, luciferase; series mostly up to 57.2 µM; note: potency is the fitted concentration of half-maximal effect; nearly all actives have a fitted effect of over 65% in size
# Procedure, shortened: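 HEK293-ACE2 cells (Expi293F, human ACE2) pretreated 1 h with compound, then infected with MLV-based VSV-G pseudotyped particles for 48 h at 37 C; luciferase luminescence normalized to VSV-G PP and bald PP wells.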
# [6] = Primary qHTS for Huh7 cytotoxicity: counterscreen for inhibitors of MERS-S pseudotyped particle cell entry (AID 1479147); conditions: cell viability read-out; series mostly up to 57.1 µM; note: potency is the fitted concentration of half-maximal effect
# [7] = Primary qHTS for inhibitors of MERS-S pseudo-typed particle cell entry (AID 1479149); conditions: MERS-S pseudotyped particle entry, luciferase; series mostly up to 57.1 µM; note: nearly all actives have a fitted effect of over 60% in size; note: potency is the fitted concentration of half-maximal effect
# [8] = Primary qHTS for Vero E6 cytotoxicity: counterscreen for inhibitors of SARS-S pseudo-typed particle cell entry (AID 1479150); conditions: cell viability; series mostly up to 57.1 µM
# [9] = Confirmatory qHTS to identify inhibitors of SARS-CoV-2 cell entry (AID 1645844); conditions: SARS-CoV-2 pseudotyped particle cell entry, luciferase; series mostly up to 57.2 µM; note: potency is the fitted concentration of half-maximal effect; nearly all actives have a fitted effect of over 45% in size
# Procedure, shortened: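 HEK293-ACE2, overnight seeding; cpd 1 h, 37C/5% CO2; + SARS-CoV-2-S MLV PP (Wuhan-Hu-1, ΔC19); 48 h; Bright-Glo luminescence. Data normalised to S PP and bald PP wells.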
smiles,measurement,setting,value
CO[C@H](C(=O)[C@@H](O)[C@@H](C)O)C1Cc2cc3cc(O[C@H]4C[C@@H](O[C@H]5C[C@@H](O)[C@H](O)[C@@H](C)O5)[C@@H](O)[C@@H](C)O4)c(C)c(O)c3c(O)c2C(=O)[C@H]1O[C@H]1C[C@@H](O[C@H]2C[C@@H](O[C@H]3C[C@](C)(O)[C@H](O)[C@@H](C)O3)[C@H](O)[C@@H](C)O2)[C@H](O)[C@@H](C)O1 (stereo partly specified),Potency,[1],833 nM (active)
same,Potency,[2],3550 nM (active)
same,Potency,[3],inactive
same,"activity change, negative = inhibition",[4],-92.7%
same,Potency,[5],152 nM (active)
O=C(NC1CCN(CCCCC2(C(=O)NCC(F)(F)F)c3ccccc3-c3ccccc32)CC1)c1ccccc1-c1ccc(C(F)(F)F)cc1,Potency,[6],31600 nM (active)
CC[C@]12C=CCN3CC[C@@]4(c5cc([C@@]6(C(=O)OC)CC7C[C@@H](C(C)(F)F)CN(Cc8c6[nH]c6ccccc86)C7)c(OC)cc5N(C)[C@H]4[C@@](O)(C(=O)OC)[C@@H]1OC(C)=O)[C@@H]32 (stereo partly specified),Potency,[6],inactive
Nc1nc(NC2CC2)c2ncn([C@H]3C=C[C@@H](CO)C3)c2n1,Potency,[2],inactive
same,Potency,[7],inactive
same,Potency,[4],inactive
C(=C\c1ccncc1)/c1ccccc1,Potency,[2],inactive
same,Potency,[8],inactive
same,Potency,[4],inactive
CO[C@H]1C[C@@H]2CC[C@@H](C)[C@@](O)(O2)C(=O)C(=O)N2CCCC[C@H]2C(=O)O[C@H]([C@@H](C)C[C@@H]2CC[C@@H](O)[C@H](OC)C2)CC(=O)[C@H](C)/C=C(\C)[C@@H](O)[C@@H](OC)C(=O)[C@H](C)C[C@H](C)/C=C/C=C/C=C/1C,Potency,[2],inactive
same,Potency,[8],inactive
same,Potency,[4],20000 nM (active)
CC[C@@]1(O)C(=O)OCc2c1cc1n(c2=O)Cc2cc3c([N+](=O)[O-])cccc3nc2-1,Potency,[2],inactive
same,Potency,[7],inactive
same,Potency,[9],17.5 nM (active)
same,Potency,[3],inactive
same,"activity change, negative = inhibition",[4],-97% [at 114 µM]
same,Potency,[5],22.1 nM (active)
O=[N+]([O-])c1ccc(Oc2ccc(N=C=S)cc2)cc1,Potency,[6],inactive
COc1cc2c(cc1O)CCN[C@]21CS[C@@H]2c3c(OC(C)=O)c(C)c4c(c3[C@H](COC1=O)N1[C@@H]2[C@H]2c3c(cc(C)c(OC)c3O)C[C@@H]([C@@H]1O)N2C)OCO4,"activity change, negative = inhibition",[2],-93.9% [at 11.4 µM] (inactive)
same,"activity change, negative = inhibition",[7],-71.9% [at 11.4 µM] (inactive)
same,"activity change, negative = cytotoxicity",[3],-20.3% [at 11.3 µM] (inactive)
same,"activity change, negative = inhibition",[4],-92.8% [at 11.3 µM]
CC(C)C[C@H](NC(=O)CNC(=O)c1cc(Cl)ccc1Cl)B1OC(=O)C(CC(=O)O)(CC(=O)O)O1,Potency,[2],inactive
same,Potency,[7],1260 nM (active)
same,Potency,[3],794 nM (active)
Cc1ccc(C(=O)OCc2ccc([C@@H](CN)C(=O)Nc3ccc4cnccc4c3)cc2)c(C)c1,Potency,[6],inactive
